± gives the standard deviation of the averaged measurements. Over roughly 25,000 sequences, “ln(normalized median fluorescence intensity)” has its median near 8.6; the highest 2% begin near 10. The sample holds the highest values, similar sequences and a random draw of the others, so the mix is not that of the screen.

These results are taken from the supplement of paper PMC11417369.

This assay deals with PfAP2-EXP AP2 domain (GST-tagged). Briefly: gcPBM binding intensity (ln(normalized median fluorescence intensity)); higher = stronger DNA binding. In a few lines: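 Using an Agilent 4 × 180k array, primer-extended double-stranded 36-bp intergenic genomic probes and negative controls were exposed for 1 h to GST-fused P. falciparum DNA-binding domains expressed in E. coli. Binding was carried out in 1× PBS with 1% milk, 0.2 mg/ml BSA, 0.5% salmon testes DNA and 0.03% Triton X-100, and protein was detected with Alexa488 anti-GST antibody and a 488 nm scan. Binding intensity is the highest Masliner-normalised natural-log median intensity across replicate spots of either probe orientation.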
Turning to “ATATATATATATATATGTACTAAATATTCATCCTTA [XGTACX_site6039]”, the “gcPBM binding intensity (ln)” value was found to be 10.2 ± 0.3.

As for “TAAATATATATTATATGTACTTATATATATATATAT [XGTACX_site4448]”, the “gcPBM binding intensity (ln)” value came to 9.85 ± 0.3.

For “AAAAGGAACAGACACACACACATATATAAATATGTA [CACACA_site7656]”, the “gcPBM binding intensity (ln)” value stood at 8.4 ± 0.59.

In the case of “TTATACAACAAGAAAATTATAAAATGTAACATATAT [GTGCAC_negctrl_site406]”, the “gcPBM binding intensity (ln)” value turned out to be 8.53 ± 0.42.

With “ATTGGACTATAAATAGGTACACATATATATATATAT [XGTACX_site7562]”, the “gcPBM binding intensity (ln)” value came to 10.4 ± 0.33.

Turning to “ATGTATATATATATATGTACATATTTTTTATATGTA [XGTACX_site441]”, the “gcPBM binding intensity (ln)” value stood at 8.29 ± 0.25.

Consider “TTATTCTAAAAATATACACACAACAACAAACAAACA [CACACA_site1543]”, for which the “gcPBM binding intensity (ln)” value turned out to be 9.04 ± 0.39.

Consider “TTTAAGATTTTGTAATGTACATATATACATATATAT [XGTACX_site399]”, for which the “gcPBM binding intensity (ln)” value is 8.45 ± 0.33.

Consider “TTACATATGGTTAGTAGTACATATATAAATGTAAAT [XGTACX_site7206]”, for which the “gcPBM binding intensity (ln)” value turned out to be 8.62 ± 0.47.

As to “AAAAAATTAAAAATCACACATAAATATATATAAAAA [CACACA_site4192]”, the “gcPBM binding intensity (ln)” value turned out to be 8.45 ± 0.4.

Turning to “TATAATATAAGGATCACACACAAACACCCATATATA [CACACA_site4468]”, the “gcPBM binding intensity (ln)” value came out at 8.74 ± 0.52.

For “TAATATTATATTATATGTACATAACAAATTATATTT [XGTACX_site4296]”, the “gcPBM binding intensity (ln)” value came to 8.6 ± 0.21.

Turning to “TTATTTTATCACACATGTACATATGTTAATTTTTTT [XGTACX_site5598]”, the “gcPBM binding intensity (ln)” value came to 8.84 ± 0.33.

Consider “AACATATTTATGATGTGTACCTACATAATAGAATTT [XGTACX_site141]”, for which the “gcPBM binding intensity (ln)” value turned out to be 8.38 ± 0.32.

As for “TATATATATATTTATACACACACATATATTTATATA [CACACA_site8054]”, the “gcPBM binding intensity (ln)” value was 9.47 ± 0.071.

Regarding “TTTTATTAATATTGCATGCACACTATATAATAATTG [CACACA_site1049]”, the “gcPBM binding intensity (ln)” value stood at 10.02 ± 0.064.

On to “AAATTATTATGAAATGGAAAATGCATAAATTGTTTT [XGTACX_negctrl_site206]”, for which the “gcPBM binding intensity (ln)” value was 8.63 ± 0.48.

For the sequence “TTAACTCAAGAGTGTACACATATATATATATATATA [CACACA_site4334]”, the “gcPBM binding intensity (ln)” value was found to be 10.2 ± 0.47.

Regarding “ACATACATACACCCACGTACGTACCGAAACACCACC [XGTACX_site1212]”, the “gcPBM binding intensity (ln)” value was 9.11 ± 0.35.

Take “TATATATATATATAAACACACATAAATATAAATATA [CACACA_site1121]”: the “gcPBM binding intensity (ln)” value is 10 ± 0.37.

As to “TTCAAATATAAATACACACACATAGCTACAAAATAA [CACACA_site4172]”, the “gcPBM binding intensity (ln)” value was determined as 8.95 ± 0.42.

Regarding “ATATTCAATATATTATGTACACATATATGAGGATAT [XGTACX_site7019]”, the “gcPBM binding intensity (ln)” value came to 8.65 ± 0.41.

As for “ATTATTTTAATAAAACGTACAAAATATAAATCAAAA [XGTACX_site3770]”, the “gcPBM binding intensity (ln)” value worked out at 8.73 ± 0.45.

On to “ATATATATATATATATGTACATAATTAATAGCATAT [XGTACX_site1428]”, for which the “gcPBM binding intensity (ln)” value came to 10.2 ± 0.36.

Consider “TAAAAAGGAAAACACACACACACATATATATATATA [CACACA_site3588]”, for which the “gcPBM binding intensity (ln)” value turned out to be 10.2 ± 0.16.

For “ATTTATTATTATATCACACATAATATATTAAATGAT [CACACA_site5821]”, the “gcPBM binding intensity (ln)” value was 8.28 ± 0.39.

With “TAAAAAATAAGATATACACACATATATTTATTTATA [CACACA_site7158]”, the “gcPBM binding intensity (ln)” value is 8.09 ± 0.52.

As for “ACAAAATAAAACATCTGTACATATTATTATTATAAG [XGTACX_site4802]”, the “gcPBM binding intensity (ln)” value worked out at 8.34 ± 0.35.

For the sequence “AGAATCACCAAATATGTACACACCTTAACATGTTTA [CACACA_site2068]”, the “gcPBM binding intensity (ln)” value came to 9.01 ± 0.46.

Consider “TATACACATATATAAACACACAAAAAAAAAAAAAAA [CACACA_site7041]”, for which the “gcPBM binding intensity (ln)” value worked out at 8.19 ± 0.63.

Regarding “ACATGAATTTATATGTGTACTAACTATATTCTTAAA [XGTACX_site5966]”, the “gcPBM binding intensity (ln)” value came to 8.27 ± 0.25.

In the case of “TATACATTATTATTATGTACTTAAATATATATTATA [XGTACX_site5173]”, the “gcPBM binding intensity (ln)” value was found to be 8.35 ± 0.34.

In the case of “AAAGGATACAGACACACACACACATATATATATATA [CACACA_site906]”, the “gcPBM binding intensity (ln)” value is 10.1 ± 0.4.

On to “AATTATATTTGAAATACACACATAAAAACCATATAG [CACACA_site7598]”, for which the “gcPBM binding intensity (ln)” value turned out to be 8.89 ± 0.51.

Take “TTTTAAATAAATCATGCATGCACATATAATTATATT [TGCATGCA_site151]”: the “gcPBM binding intensity (ln)” value is 9.94 ± 0.33.

Regarding “GATTCTTCACCGTACTCACACATATATATATATATA [CACACA_site5665]”, the “gcPBM binding intensity (ln)” value was determined as 10.2 ± 0.52.

“GTATAATATTCATATTCACACATTAAAATATATTTA [CACACA_site4879]”: the “gcPBM binding intensity (ln)” value is 8.49 ± 0.49.

Regarding “TCTTTATTATTCGCCACACACATATATATATATATA [CACACA_site3077]”, the “gcPBM binding intensity (ln)” value worked out at 10.2 ± 0.43.

With “TTCAAATTGTTTATATGTACTTATAAAAATTGTCTG [XGTACX_site977]”, the “gcPBM binding intensity (ln)” value was found to be 8.35 ± 0.42.

As to “ATATATATATATATATGTACATAAATATAAATTTAA [XGTACX_site8715]”, the “gcPBM binding intensity (ln)” value stood at 10.2 ± 0.24.

Turning to “ATATATATATATATATGTACATATATATATTATATT [XGTACX_site6303]”, the “gcPBM binding intensity (ln)” value came out at 10 ± 0.62.

On to “TTATAAAAGAAAAAAAAAAAAAAAAAAAAAAAAAAA [CACACA_negctrl_site1006]”, for which the “gcPBM binding intensity (ln)” value stood at 7.89 ± 0.43.

For “TTGTTTCTTAAATTATTTATTTTATATTAAAAAAAA [XGTACX_negctrl_site224]”, the “gcPBM binding intensity (ln)” value was determined as 8.31 ± 0.46.

With “AGAATAATAAAATGGGTGCAATAGTTTTTTTTTTTT [GTGCAC_site9823]”, the “gcPBM binding intensity (ln)” value stood at 8.59 ± 0.13.

For “TCATAAATATGAAAAAGTACAAAGGTAGATTTTGAA [XGTACX_site4535]”, the “gcPBM binding intensity (ln)” value turned out to be 8.48 ± 0.3.
